Results on 14 compounds are retold here after PubChem BioAssay (EPA / NIEHS).

What is called AC50 is the midpoint of the concentration-response curve, whichever way the signal moves.

Inconclusive results are not listed. The source made the active and inactive calls. Rule for the calls: active = hit-call score of the fitted dose curve at least 0.9, where 1 is the maximum; inconclusive = response in the unintended direction; inactive = score below 0.9.

In test [1] the target is human Sirtuin 2 (SIRT2), SIRT2 (gene 22933) (UniProt Q8IXJ6). In words: NVS_ENZ_hSIRT2: NovaScreen (NVS) Enzymatic Assay for human Sirtuin 2 (SIRT2) (AID 2283217). Summed up: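 Single-point duplicate screen at 25 uM, then concentration-response (max 50 uM) for chemicals passing threshold. Enzyme activity of recombinant human SIRT2 measured after 1 hr by fluorescence with mobility-shift separation of product; DMSO baseline.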

Test [2] has as its target human Vascular Endothelial Growth Factor Receptor 1 (VEGFR1), FLT1 (gene 2321) (UniProt P17948). The experiment in a line: NVS_ENZ_hVEGFR1: NovaScreen (NVS) Enzymatic Assay for human Vascular Endothelial Growth Factor Receptor 1 (VEGFR1) (AID 2283226). In a few lines:
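Kinase activity of recombinant human VEGFR1 was read by fluorescence after electrophoretic separation of product from substrate, 1 h post-dosing; initial duplicate single-point testing at 25 uM, followed by concentration-series follow-up, with DMSO as baseline.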

Test [3] has as its target human Sirtuin 1 (SIRT1), SIRT1 (gene 23411) (UniProt Q96EB6). The experiment in a line: NVS_ENZ_hSIRT1: NovaScreen (NVS) Enzymatic Assay for human Sirtuin 1 (SIRT1) (AID 2283219). Summed up:
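Cell-free recombinant SIRT1 with a fluorescent substrate; substrate and product separated by electrophoretic mobility shift and read by fluorescence intensity, 1 h after dosing. Primary screen at 25 uM in duplicate; hits re-run in concentration-response up to 50 uM, relative to DMSO.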

Test [4] addresses human SRC Proto-Oncogene, Non-receptor Tyrosine Kinase (SRC), SRC (gene 6714) (UniProt P12931). The experiment in a line: NVS_ENZ_hSRC: NovaScreen (NVS) Enzymatic Assay for human SRC Proto-Oncogene, Non-receptor Tyrosine Kinase (SRC) (AID 2283223). In a few lines: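 Compounds passing 30% inhibition at 25 uM (duplicate) were titrated to a top concentration of 50 uM. Enzyme activity read by fluorescence with mobility-shift substrate/product separation after 1 h; DMSO baseline.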

The target of test [5] is human Vascular Endothelial Growth Factor Receptor 2 (VEGFR2), KDR (gene 3791) (UniProt P35968). In words: NVS_ENZ_hVEGFR2: NovaScreen (NVS) Enzymatic Assay for human Vascular Endothelial Growth Factor Receptor 2 (VEGFR2) (AID 2283230). Summed up: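 Cell-free recombinant VEGFR2 kinase, fluorescent substrate with electrophoretic mobility-shift separation; read 1 h after dosing. Screened at 25 uM in duplicate, hits to concentration-response up to 50 uM; loss-of-signal versus DMSO.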

Test [6] has as its target sheep Cyclooxygenase-1 (Cox1), PTGS1 (gene 443551) (UniProt P05979). The experiment in a line: NVS_ENZ_oCOX1: NovaScreen (NVS) Enzymatic Assay for sheep Cyclooxygenase-1 (Cox1) (AID 2283239).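 Note: actives reduce cyclooxygenase activity so potencies are for inhibitors.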 In a few lines:
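Ovine seminal vesicle extract; absorbance (colorimetric) enzyme read-out at 0.66 h post-dose. Primary: single conc 25 uM, duplicate. Follow-up: concentration series on actives. Activity = signal loss vs DMSO baseline.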

Test [7] deals with rat Constitutive Nitric Oxide Synthase (CNOS), Nos1 (gene 24598) (UniProt P29476). The experiment in a line: NVS_ENZ_rCNOS: NovaScreen (NVS) Enzymatic Assay for rat Constitutive Nitric Oxide Synthase (CNOS) (AID 2283236). In a few lines: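 Single 25 uM duplicate screen, then concentration series to 50 uM for chemicals meeting threshold. Rat brain membrane-derived CNOS activity detected radiometrically by filtration and scintillation counting, 1 h after compound addition; DMSO as baseline.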

Test [8] deals with human Sirtuin 3 (SIRT3), SIRT3 (gene 23410) (UniProt Q9NTG7). The experiment in a line: NVS_ENZ_hSIRT3: NovaScreen (NVS) Enzymatic Assay for human Sirtuin 3 (SIRT3) (AID 2283222). In a few lines: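 Cell-free enzyme assay with recombinant protein and fluorescent substrate, product separated by electrophoretic mobility shift; read 1 hour after dosing. Screened in duplicate at 25 uM, then singleton concentration-response up to 50 uM; loss of signal versus DMSO.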

The target in test [9] is rabbit Imidazoline 2 Central (I2C), CKB (gene 100009085) (UniProt P00567). The experiment in a line: NVS_ENZ_rabI2C: NovaScreen (NVS) Enzymatic Assay for rabbit Imidazoline 2 Central (I2C) (AID 2283228). In a few lines:
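Rabbit brain membranes, cell-free; readout by filter-based scintillation counting 1.5 hours after dosing, loss of signal vs DMSO. Initial duplicate test at 25 uM, then concentration-response with 50 uM top concentration.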

The target of test [10] is human Vascular Endothelial Growth Factor Receptor 3 (VEGFR3), FLT4 (gene 2324) (UniProt P35916). In words: NVS_ENZ_hVEGFR3: NovaScreen (NVS) Enzymatic Assay for human Vascular Endothelial Growth Factor Receptor 3 (VEGFR3) (AID 2283229). In a few lines:
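Chemicals first run in duplicate at 25 uM, with actives re-tested in concentration series to a top of 50 uM. Recombinant VEGFR3 activity measured after 1 h via fluorescence with mobility-shift product separation; inhibition fitted relative to DMSO.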

The target of test [11] is Adenosine receptor A1 (Bos taurus) (UniProt P28190). The experiment in a line: NVS_GPCR_bAdoR_NonSelective: NovaScreen (NVS) G Protein-Coupled Receptor Assay for bovine Adenosine Receptor (AdoR), Non-selective Binding (AID 2283244). In a few lines:
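Cell-free binding with membranes from bovine striatum: radioligand displaced by test chemical, read after 1 h by filtration and scintillation. Single-point 25 uM duplicate primary, 50 uM top concentration in follow-up curves, DMSO baseline.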

Test [12] deals with guinea pig Leukotriene B4 Receptor (LTB4), gene 100379538. The experiment in a line: NVS_GPCR_gLTB4: NovaScreen (NVS) G Protein-Coupled Receptor Assay for guinea pig Leukotriene B4 Receptor (LTB4) (AID 2283247). In a few lines: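 Membranes from guinea pig spleen incubated 2 h with radioligand and compound; bound counts measured by filtration and scintillation. Screened first at 25 uM in duplicate, then actives titrated to a 50 uM top concentration relative to DMSO.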

Test [13] addresses guinea pig Leukotriene D4 Receptor (LTD4), CYSLTR1 (gene 100135514) (UniProt Q2NNR5). The experiment in a line: NVS_GPCR_gLTD4: NovaScreen (NVS) G Protein-Coupled Receptor Assay for guinea pig Leukotriene D4 Receptor (LTD4) (AID 2283248). In a few lines:
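Guinea pig lung membrane preparation; bound radioligand measured by filter scintillation after 1 h, loss of signal versus DMSO marking displacement. Compounds tested at 25 uM in duplicate, hits retested to max 50 uM.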

For test [14], the target named is sheep Cyclooxygenase-2 (Cox2), PTGS2 (gene 443460) (UniProt P79208). In words: NVS_ENZ_oCOX2: NovaScreen (NVS) Enzymatic Assay for sheep Cyclooxygenase-2 (Cox2) (AID 2283231). In a few lines:
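Compounds were first run at 25 uM in duplicate against tissue-extracted ovine COX-2; those passing a preset inhibition threshold went to singleton concentration-response testing with a 50 uM maximum. Read-out: absorbance at 0.66 hour.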

In test [15] the target is human Rho Associated Coiled-coil Containing Protein Kinase 1 (ROCK1), ROCK1 (gene 6093) (UniProt Q13464). The experiment in a line: NVS_ENZ_hROCK1: NovaScreen (NVS) Enzymatic Assay for human Rho Associated Coiled-coil Containing Protein Kinase 1 (ROCK1) (AID 2283214). In a few lines:
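Compounds first run in duplicate at 25 uM against recombinant human ROCK1, then followed in concentration series. Kinase activity was read 1 h post-dosing by fluorescence with mobility-shift separation, as signal loss relative to DMSO.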

Test [16] can be described thus: NVS_GPCR_bNPY_NonSelective: NovaScreen (NVS) G Protein-Coupled Receptor Assay for bovine Neuropeptide Y (NPY) Receptor, Non-selective Binding (AID 2283245). Summed up: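 Displacement of radioligand from bovine hippocampal membrane receptors, read by filtration and scintillation counting after 1 hour. Concentration-response to a top of 50 uM followed a 25 uM duplicate primary screen. Loss of signal versus DMSO.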

In test [17] the target is bovine Dopamine Receptor (DR), Non-selective Binding, DRD1 (gene 281125) (UniProt Q95136). The experiment in a line: NVS_GPCR_bDR_NonSelective: NovaScreen (NVS) G Protein-Coupled Receptor Assay for bovine Dopamine Receptor (DR), Non-selective Binding (AID 2283241). Summed up: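 Filter-based radioligand binding with bovine striatal membrane, incubated 1 h; DMSO as negative baseline. Initial duplicate single-point test at 25 uM preceded concentration series for actives.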

The test system of test [18] is bovine Histamine 1 Receptor (H1), gene 281231. The experiment in a line: NVS_GPCR_bH1: NovaScreen (NVS) G Protein-Coupled Receptor Assay for bovine Histamine 1 Receptor (H1) (AID 2283246). Summed up:
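Hits from a 25 uM duplicate primary screen were retested in concentration series (top 50 uM); binding measured as scintillation-counted displacement of radioligand from bovine cerebellar membranes after 1 h, normalised to DMSO.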

human Vascular Endothelial Growth Factor Receptor 2 (VEGFR2), KDR (gene 3791), sequence (P35968 whole entry, looked up): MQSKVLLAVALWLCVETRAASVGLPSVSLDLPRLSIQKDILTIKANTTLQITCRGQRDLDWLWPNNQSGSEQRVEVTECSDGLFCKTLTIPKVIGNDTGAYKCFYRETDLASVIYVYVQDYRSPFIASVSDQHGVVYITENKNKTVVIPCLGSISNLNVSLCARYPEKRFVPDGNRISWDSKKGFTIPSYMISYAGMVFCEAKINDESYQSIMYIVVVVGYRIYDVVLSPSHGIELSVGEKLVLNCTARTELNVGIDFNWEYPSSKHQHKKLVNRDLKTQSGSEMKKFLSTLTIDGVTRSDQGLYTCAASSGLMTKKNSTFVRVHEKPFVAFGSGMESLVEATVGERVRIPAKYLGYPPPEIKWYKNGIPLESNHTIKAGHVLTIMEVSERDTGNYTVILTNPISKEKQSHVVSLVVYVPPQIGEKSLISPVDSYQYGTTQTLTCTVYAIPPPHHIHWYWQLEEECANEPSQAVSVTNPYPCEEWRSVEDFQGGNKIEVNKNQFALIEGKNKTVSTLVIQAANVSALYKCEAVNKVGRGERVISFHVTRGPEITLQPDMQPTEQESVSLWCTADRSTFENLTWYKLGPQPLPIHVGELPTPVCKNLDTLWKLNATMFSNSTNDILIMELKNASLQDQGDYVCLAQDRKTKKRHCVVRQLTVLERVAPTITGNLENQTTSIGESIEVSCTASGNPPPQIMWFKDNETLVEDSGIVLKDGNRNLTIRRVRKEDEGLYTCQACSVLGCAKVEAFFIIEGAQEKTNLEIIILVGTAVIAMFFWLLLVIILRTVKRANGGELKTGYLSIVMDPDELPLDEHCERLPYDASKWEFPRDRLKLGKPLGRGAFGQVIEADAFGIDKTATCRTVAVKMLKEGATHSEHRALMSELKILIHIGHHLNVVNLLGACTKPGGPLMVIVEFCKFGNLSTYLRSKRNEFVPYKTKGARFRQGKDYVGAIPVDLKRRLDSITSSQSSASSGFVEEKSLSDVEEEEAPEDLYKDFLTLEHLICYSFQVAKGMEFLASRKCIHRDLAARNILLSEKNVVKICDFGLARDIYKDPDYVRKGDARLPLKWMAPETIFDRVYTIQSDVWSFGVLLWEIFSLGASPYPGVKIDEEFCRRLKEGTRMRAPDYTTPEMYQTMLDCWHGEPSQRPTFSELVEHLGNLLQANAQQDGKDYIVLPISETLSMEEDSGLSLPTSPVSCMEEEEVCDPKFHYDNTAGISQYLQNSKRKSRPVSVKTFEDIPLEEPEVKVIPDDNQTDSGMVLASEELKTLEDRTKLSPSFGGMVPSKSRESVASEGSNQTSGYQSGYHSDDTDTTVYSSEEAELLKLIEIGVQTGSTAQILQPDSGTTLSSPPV
human Sirtuin 1 (SIRT1), SIRT1 (gene 23411), sequence (Q96EB6 whole entry, looked up): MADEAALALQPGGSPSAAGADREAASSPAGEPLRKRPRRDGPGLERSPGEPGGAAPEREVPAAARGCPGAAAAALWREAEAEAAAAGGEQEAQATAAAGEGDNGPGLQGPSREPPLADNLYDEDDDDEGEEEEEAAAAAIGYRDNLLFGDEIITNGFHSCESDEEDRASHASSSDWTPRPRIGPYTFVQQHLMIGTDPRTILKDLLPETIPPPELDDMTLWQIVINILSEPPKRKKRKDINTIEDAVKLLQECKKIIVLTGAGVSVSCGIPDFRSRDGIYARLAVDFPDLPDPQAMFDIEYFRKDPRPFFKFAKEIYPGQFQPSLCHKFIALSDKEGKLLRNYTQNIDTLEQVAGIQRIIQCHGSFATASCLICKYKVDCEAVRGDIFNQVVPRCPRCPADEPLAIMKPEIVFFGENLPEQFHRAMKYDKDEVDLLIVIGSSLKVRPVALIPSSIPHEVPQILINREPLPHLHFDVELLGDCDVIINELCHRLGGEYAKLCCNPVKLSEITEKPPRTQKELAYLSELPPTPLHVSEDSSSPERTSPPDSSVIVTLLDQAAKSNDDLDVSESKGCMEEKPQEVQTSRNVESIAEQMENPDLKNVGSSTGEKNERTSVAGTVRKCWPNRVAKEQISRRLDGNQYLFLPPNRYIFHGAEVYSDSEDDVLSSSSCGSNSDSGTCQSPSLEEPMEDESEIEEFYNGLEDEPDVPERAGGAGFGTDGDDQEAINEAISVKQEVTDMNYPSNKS
Adenosine receptor A1 (Bos taurus), sequence (P28190 whole entry, looked up): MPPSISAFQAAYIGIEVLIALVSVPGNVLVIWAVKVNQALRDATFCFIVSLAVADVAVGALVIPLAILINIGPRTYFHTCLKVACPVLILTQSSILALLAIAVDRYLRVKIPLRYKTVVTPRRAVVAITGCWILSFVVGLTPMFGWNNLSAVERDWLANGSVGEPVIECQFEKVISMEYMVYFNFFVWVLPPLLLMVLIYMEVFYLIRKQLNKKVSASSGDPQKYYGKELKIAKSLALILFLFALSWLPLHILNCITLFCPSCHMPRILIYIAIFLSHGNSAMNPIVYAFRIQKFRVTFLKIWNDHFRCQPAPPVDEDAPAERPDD
sheep Cyclooxygenase-1 (Cox1), PTGS1 (gene 443551), sequence (P05979 whole entry, looked up): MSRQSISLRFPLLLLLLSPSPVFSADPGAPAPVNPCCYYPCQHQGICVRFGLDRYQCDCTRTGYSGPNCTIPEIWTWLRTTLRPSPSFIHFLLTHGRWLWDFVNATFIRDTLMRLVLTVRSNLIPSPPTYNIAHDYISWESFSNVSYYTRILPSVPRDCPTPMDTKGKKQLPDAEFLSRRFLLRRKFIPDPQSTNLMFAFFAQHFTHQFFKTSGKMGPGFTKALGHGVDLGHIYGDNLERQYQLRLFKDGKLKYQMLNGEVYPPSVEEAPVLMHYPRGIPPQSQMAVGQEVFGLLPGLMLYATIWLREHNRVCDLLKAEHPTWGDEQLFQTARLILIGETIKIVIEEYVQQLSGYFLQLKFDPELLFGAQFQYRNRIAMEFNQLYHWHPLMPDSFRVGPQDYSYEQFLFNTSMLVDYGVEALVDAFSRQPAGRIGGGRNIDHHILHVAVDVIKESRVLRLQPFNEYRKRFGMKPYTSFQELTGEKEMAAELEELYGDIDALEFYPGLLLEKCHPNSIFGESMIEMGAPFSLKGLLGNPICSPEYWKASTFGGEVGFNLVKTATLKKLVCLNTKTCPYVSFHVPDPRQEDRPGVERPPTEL
guinea pig Leukotriene D4 Receptor (LTD4), CYSLTR1 (gene 100135514), sequence (Q2NNR5 whole entry, looked up): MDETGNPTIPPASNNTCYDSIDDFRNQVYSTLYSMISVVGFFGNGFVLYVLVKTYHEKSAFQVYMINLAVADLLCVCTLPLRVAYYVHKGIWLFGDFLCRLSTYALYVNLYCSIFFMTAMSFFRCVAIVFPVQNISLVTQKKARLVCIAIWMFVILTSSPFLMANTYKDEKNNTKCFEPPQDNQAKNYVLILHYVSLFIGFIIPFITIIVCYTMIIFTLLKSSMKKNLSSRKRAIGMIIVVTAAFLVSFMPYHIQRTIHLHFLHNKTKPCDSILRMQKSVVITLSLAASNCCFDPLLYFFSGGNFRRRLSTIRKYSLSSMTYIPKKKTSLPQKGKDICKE
rabbit Imidazoline 2 Central (I2C), CKB (gene 100009085), sequence (P00567 whole entry, looked up): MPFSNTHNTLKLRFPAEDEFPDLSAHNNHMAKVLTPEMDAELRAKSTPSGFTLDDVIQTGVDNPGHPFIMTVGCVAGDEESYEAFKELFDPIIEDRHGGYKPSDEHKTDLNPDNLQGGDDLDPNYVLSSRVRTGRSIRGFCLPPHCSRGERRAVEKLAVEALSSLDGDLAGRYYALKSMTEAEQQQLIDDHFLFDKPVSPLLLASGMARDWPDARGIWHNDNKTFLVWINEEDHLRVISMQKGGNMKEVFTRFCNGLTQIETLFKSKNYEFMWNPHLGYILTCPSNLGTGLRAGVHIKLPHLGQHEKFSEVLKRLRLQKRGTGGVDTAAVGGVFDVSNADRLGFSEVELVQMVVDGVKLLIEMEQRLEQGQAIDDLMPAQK
human Sirtuin 2 (SIRT2), SIRT2 (gene 22933), sequence (Q8IXJ6 whole entry, looked up): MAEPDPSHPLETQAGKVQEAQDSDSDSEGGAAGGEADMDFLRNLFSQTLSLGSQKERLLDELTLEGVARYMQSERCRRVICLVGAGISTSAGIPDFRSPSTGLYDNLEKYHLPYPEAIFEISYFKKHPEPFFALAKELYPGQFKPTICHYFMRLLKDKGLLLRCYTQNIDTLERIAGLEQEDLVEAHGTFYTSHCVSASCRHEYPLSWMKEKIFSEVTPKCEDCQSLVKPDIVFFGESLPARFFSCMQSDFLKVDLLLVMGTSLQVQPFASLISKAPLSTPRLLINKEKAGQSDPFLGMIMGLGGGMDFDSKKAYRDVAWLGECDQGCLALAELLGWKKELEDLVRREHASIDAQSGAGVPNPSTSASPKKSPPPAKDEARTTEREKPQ
human Sirtuin 3 (SIRT3), SIRT3 (gene 23410), sequence (Q9NTG7 whole entry, looked up): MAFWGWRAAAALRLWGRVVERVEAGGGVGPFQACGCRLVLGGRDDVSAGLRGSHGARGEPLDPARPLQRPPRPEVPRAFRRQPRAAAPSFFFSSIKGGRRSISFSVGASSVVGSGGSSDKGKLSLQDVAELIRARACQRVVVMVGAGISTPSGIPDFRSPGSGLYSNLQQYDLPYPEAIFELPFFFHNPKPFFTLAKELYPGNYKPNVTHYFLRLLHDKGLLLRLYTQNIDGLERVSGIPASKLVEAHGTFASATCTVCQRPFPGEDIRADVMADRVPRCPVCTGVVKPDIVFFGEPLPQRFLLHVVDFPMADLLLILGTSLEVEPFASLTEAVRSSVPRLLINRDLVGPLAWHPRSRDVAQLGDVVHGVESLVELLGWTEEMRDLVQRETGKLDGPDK
bovine Dopamine Receptor (DR), Non-selective Binding, DRD1 (gene 281125), sequence (Q95136 whole entry, looked up): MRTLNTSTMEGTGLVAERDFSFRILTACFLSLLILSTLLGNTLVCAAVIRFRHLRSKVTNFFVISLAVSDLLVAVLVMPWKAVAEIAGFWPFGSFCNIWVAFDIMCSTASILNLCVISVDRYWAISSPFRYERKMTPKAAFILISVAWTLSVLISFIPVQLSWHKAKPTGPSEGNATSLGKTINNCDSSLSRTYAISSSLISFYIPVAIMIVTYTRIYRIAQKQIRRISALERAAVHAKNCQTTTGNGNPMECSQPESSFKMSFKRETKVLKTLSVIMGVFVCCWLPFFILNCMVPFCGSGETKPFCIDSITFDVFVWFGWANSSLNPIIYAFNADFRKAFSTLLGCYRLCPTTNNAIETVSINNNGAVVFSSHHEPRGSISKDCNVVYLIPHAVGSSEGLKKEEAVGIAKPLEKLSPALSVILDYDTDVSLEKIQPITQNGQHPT

On to `CCCCOCCO`, for which the compound was called inactive in test [1] and in test [2].

On to `COCC(C)OCC(C)O` (stereo not drawn), for which the compound was called inactive in test [1], in [3] and in test [4].

With `Oc1cc2ccccc2c2ccccc12`, the AC50 in test [5] was 7.7 µM (active); in test [6] it was 27.7 µM (active).

As to `CC(C)CCCCCCOC(=O)CCCCC(=O)OCCCCCCC(C)C`, the result in [7] was inactive.

On to `CCN(CC)CCNc1ccc(CNC=O)c2sc3ccc(OC)cc3c(=O)c12`, for which the compound was classed as inactive in test [1], in test [3], in test [8], in test [9], in test [10] and in [5]. In addition, the AC50 in test [11] is 4.38 µM (active).

`Nc1cccc2c(N)cccc12`: the call in test [3], in test [8], in [10] and in [11] was inactive.

Turning to `Cc1cc(CCN2CCN(c3nsc4ccccc34)CC2)cc2c1NC(=O)CC2(C)C`, the outcome in [3], in test [11], in test [12] and in test [13] was inactive.

With `CC[C@H](C)[C@@H](C(=O)O)n1sc2ccccc2c1=O`, the result in test [3], in test [12] and in [13] was inactive.

Consider `CC1=C(/C=C/C(C)=C/C=C/C(C)=C/C(=O)O)C(C)(C)CCC1`, for which the compound was classed as inactive in test [2] and in test [9].

With `CCc1ccc(CCOc2ccc(CC3SC(=O)NC3=O)cc2)nc1` (stereo not drawn), the AC50 in test [7] is 4.25 µM (active).

In the case of `NC(=O)N(O)[C@@H]1C=C[C@H](Oc2cccc(Oc3ccc(F)cc3)c2)C1`, the compound was classed as inactive in test [14] and in test [6].

Regarding `CCCOc1sc(C(=O)N2CCC(c3cc(CN)ccc3F)CC2)c(C)c1Br`, the call in test [15], in [5] and in test [7] was inactive. Further, the AC50 in test [9] was 4.64 µM (active); in [16], 36.3 µM (active).

As for `c1ccc2cc3c(ccc4ccccc43)cc2c1`, the AC50 in test [17] is 32.8 µM (active). The call in test [18] was inactive.

Turning to `Cc1oc(-c2ccccc2)nc1CCOc1ccc(C[C@H](Nc2ccccc2C(=O)c2ccccc2)C(=O)O)cc1`, the AC50 was 18.3 µM (active) in [1] and 26.5 µM (active) in test [6]. The result in [16], in test [12] and in test [13] was inactive.
